High-throughput results (PubChem BioAssay)
Only some compounds are listed: those with a hit (about 19% of all), similar ones and a draw of the others.
TDP1 inh = blocks human tyrosyl-DNA phosphodiesterase 1; Q9NUW8; recombinant TDP1, AlphaScreen DNA substrate cleavage; Potency, µM (top dose mostly 130 µM), inactives show top-dose activity change, negative = inhibition, hits mostly inhibitors; hit rate 0.28% among 350,000; AID 485290; note: potency is the fitted concentration of half-maximal effect; nearly all actives have a fitted effect of over 40% in size
Target sequence (Q9NUW8 whole entry, looked up): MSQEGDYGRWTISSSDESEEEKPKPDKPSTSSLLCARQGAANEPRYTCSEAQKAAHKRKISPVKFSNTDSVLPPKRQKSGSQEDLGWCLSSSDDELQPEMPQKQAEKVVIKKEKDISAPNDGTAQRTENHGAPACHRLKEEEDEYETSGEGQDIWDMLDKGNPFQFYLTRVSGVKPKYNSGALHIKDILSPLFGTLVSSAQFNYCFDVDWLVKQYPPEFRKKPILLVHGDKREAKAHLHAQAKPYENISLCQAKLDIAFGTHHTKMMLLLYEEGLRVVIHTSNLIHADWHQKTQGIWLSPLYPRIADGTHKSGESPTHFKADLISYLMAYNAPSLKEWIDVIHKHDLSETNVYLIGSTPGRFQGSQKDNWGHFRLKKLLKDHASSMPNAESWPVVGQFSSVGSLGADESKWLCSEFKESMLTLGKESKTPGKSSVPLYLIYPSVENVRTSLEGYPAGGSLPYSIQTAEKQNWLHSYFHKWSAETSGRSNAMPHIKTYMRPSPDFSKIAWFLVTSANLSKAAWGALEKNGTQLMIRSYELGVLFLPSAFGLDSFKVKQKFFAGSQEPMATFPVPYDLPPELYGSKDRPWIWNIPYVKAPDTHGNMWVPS
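Enzyme-compound mixtures sat 15 min at room temperature, followed by a 5 min reaction with 15 nM final substrate and 10 min with AlphaScreen beads. Recombinant human Tdp1 was used at 1 nM final.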
TDP1 cell CPT = DT40-hTDP1 cell growth loss with CPT; chicken DT40 Tdp1-/-;hTDP1 cells + 20 nM CPT, ATP luminescence, 48 h; Potency, µM (top dose mostly 46.2 µM), inactives show at the highest dose activity change, negative = growth inhibition, actives largely listed as inhibitors; hit rate 12% among 420,000; AID 686979; note: potency is the fitted concentration of half-maximal effect; nearly all actives have a fitted effect of over 55% in size
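Chicken DT40 Tdp1-/- cells complemented with human TDP1, 400 cells/well, exposed to compounds plus 20 nM camptothecin for at least 48 h at 37 C; viability read as ATP content by CellTiter-Glo luminescence.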
IL1B secr inh = inflammasome signaling inhibition, IL-1 beta readout | THP-1 LPS/ATP IL-1B secretion, AlphaLISA, 16 h; stronger effect = lower value | activity change, % at 57.5 µM | hit rate 4.7% among 360,000 | AID 743279; in the data active = activity change below about -50%; inconclusive = mostly about -30% to -49%
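THP-1 cells pretreated 1 hr with compounds (up to 57.5 uM final), then stimulated with LPS (250 ng/mL final) plus ATP (1.25 mM final); secreted IL-1B measured by AlphaLISA after 16 hr, decreased signal indicating inhibition.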
ELG1 repair inh = inhibitors of ELG1-dependent DNA repair in HEK293T cells; AID 504467; Potency, µM (doses to about 46.1 µM), without a hit: at the top dose activity change, negative = inhibition, hits mostly inhibitors; HEK293T ELG1-luciferase reporter, luminescence, 16 h; DNA damage induced by 5-fluorouridine; hit rate 2.3% among 330,000; note: potency is the fitted concentration of half-maximal effect; nearly all actives have a fitted effect of over 55% in size
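Cells (2,000 per well) received 5-fluorouridine plus test compound or DMSO and were incubated 16 hr at 37 °C, 5% CO2. Luciferase activity was read by luminescence 30 min after ONE-Glo addition; signal suppression marked inhibition of damage-induced ELG1 function.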
DT40 TDP1 no CPT = qHTS for Inhibitors of human tyrosyl-DNA phosphodiesterase 1 (TDP1): qHTS in cells in absence of CPT; Potency, µM (top dose mostly 46.2 µM), without a hit: at the highest dose activity change, negative = growth inhibition, hits mostly inhibitors; DT40 Tdp1-/- hTDP1 cells, no CPT, ATP luminescence, 48 h; hit rate 15% among 420,000; note: potency is the fitted concentration of half-maximal effect; nearly all actives have a fitted effect of over 55% in size
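A cellular qHTS used chicken DT40 cells lacking endogenous Tdp1 but carrying stably transfected human TDP1. Compounds were applied without camptothecin, and cell growth kinetics were judged by ATP-dependent luminescence after ≥48 hr.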
Giardia killer = kills Giardia lamblia; activity change, % at 7.66 µM, hits read low; Giardia lamblia trophozoite viability; hit rate 0.15% among 340,000; AID 540267; in the data active = activity change below about -80%; inconclusive = between about -30% and that limit;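 note: parasites exposed to compound for two days anaerobically before the ATP read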
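ATP-content bioluminescence gauges trophozoite survival. Cells (100/well) receive compound and incubate anaerobically for 48 hrs at 37 deg C; detection reagent follows for 15-30 min at room temperature.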
Starred values were filed as active, the others as inactive; [ ] = another dose, or the depositor's remark. Unless noted, calls come from the whole dose curve; as a rule, active = well fitted curve in the direction sought with a large enough effect; inconclusive = small, poorly fitted or top-dose-only effect, or another doubt; inactive = no such curve, though single readings can be large; an effect the other way counts as inactive or inconclusive. % is set by controls: 0 for no effect and ±100 for the full control effect.

Screening O=C(c1cccc(F)c1)N1CCC[C@@]2(CCN(c3cccc(-c4ccccc4)c3)C2)C1 returned TDP1 cell CPT 21µM* and DT40 TDP1 no CPT 21µM*.
`CCCCCCNC(=O)O[C@H]1Cn2c(=O)n(CCCCCC)c(=O)n2[C@@H]2CN(S(=O)(=O)c3ccc(C)cc3)C[C@]12O` gave TDP1 cell CPT inconclusive, IL1B secr inh inconclusive and DT40 TDP1 no CPT 21µM*.
`O=C(/C=C/c1ccccc1Cl)c1ccccc(=O)c1O` gave TDP1 inh 11%, TDP1 cell CPT 2.9µM*, IL1B secr inh -97*, ELG1 repair inh inconclusive, DT40 TDP1 no CPT 4.1µM* and Giardia killer 2.
For COc1cccc(-c2cc3c(c(OC)c2)OCCN(Cc2ccccc2O)C3)n1 the results were TDP1 cell CPT 0% and DT40 TDP1 no CPT -16%.
For COc1ccc(S(=O)(=O)NCCc2sc(-c3cccc(C)c3)nc2C)cc1 the results were TDP1 inh 0%.
Screening COc1ccccc1N1CCN(S(=O)(=O)c2ccc(-n3cnnn3)cc2)CC1 returned TDP1 inh 5%, TDP1 cell CPT inconclusive, IL1B secr inh -4, ELG1 repair inh 23%, DT40 TDP1 no CPT inconclusive and Giardia killer 42.
Screening COc1ccc(-c2cc(C(=O)Nc3ccc(C(N)=O)cc3)c3ccccc3n2)cc1OC returned TDP1 inh 5%, TDP1 cell CPT inconclusive, IL1B secr inh 0, ELG1 repair inh inconclusive, DT40 TDP1 no CPT 5.8µM* and Giardia killer -5.
CCc1c(C)nc2ncnn2c1Nc1ccccc1C was read as TDP1 inh 2%, TDP1 cell CPT inconclusive, IL1B secr inh 16, ELG1 repair inh -14%, DT40 TDP1 no CPT inconclusive and Giardia killer -4.
Screening Cc1cc(O)cc(O)c1C(=O)Cc1ccccc1 returned TDP1 inh 3%, TDP1 cell CPT -30%, IL1B secr inh -20, ELG1 repair inh 10µM*, DT40 TDP1 no CPT inconclusive and Giardia killer -7.
For O=C(COC(=O)c1ccc(NS(=O)(=O)c2cccs2)cc1O)Nc1nc2ccccc2s1 the results were TDP1 inh 8%, TDP1 cell CPT 5%, IL1B secr inh 0, ELG1 repair inh -6%, DT40 TDP1 no CPT -2% and Giardia killer 6.
For CCN(CC)CCCNC(=O)CSc1nc2nc(C)c(Cc3c(F)cccc3Cl)c(C)n2n1 the results were TDP1 inh 3%, TDP1 cell CPT inconclusive and DT40 TDP1 no CPT 6.5µM*.
For O=C(Cc1ccccc1)Nc1ccccc1Sc1ccccc1 the results were TDP1 inh 0%, TDP1 cell CPT -6%, IL1B secr inh 9, ELG1 repair inh 11%, DT40 TDP1 no CPT 1% and Giardia killer 10.
C=C(C)CSc1nc2sc3c(c2c(=O)n1CCCC)CCCC3 was read as TDP1 inh 1%[2.28 µM], TDP1 cell CPT -20% and DT40 TDP1 no CPT -17%.
`CC(C)CNS(=O)(=O)c1ccc(N2CCCCS2(=O)=O)cc1` gave TDP1 inh -1%, TDP1 cell CPT inconclusive and DT40 TDP1 no CPT inconclusive.
Screening O=c1cc(Br)c(O)c(Br)cc1Br returned TDP1 cell CPT inconclusive, IL1B secr inh inconclusive, DT40 TDP1 no CPT 18µM* and Giardia killer -9.
Screening O=C(CC1C(=O)NCCN1Cc1ccccc1)NC1CCCCC1 (stereo unspecified) returned TDP1 cell CPT -13%, IL1B secr inh 13 and DT40 TDP1 no CPT -16%.
For O=C(NCc1ccc(F)cc1)c1ccc2c(c1)S(=O)(=O)c1ccccc1C2=O the results were TDP1 cell CPT -26%, IL1B secr inh -6, DT40 TDP1 no CPT inconclusive and Giardia killer 7.
`Cc1c(C(=O)NCc2cccc(F)c2)sc2ncnc(NCC3CCCO3)c12` (stereo unspecified) gave TDP1 cell CPT -8%[9.04 µM] and DT40 TDP1 no CPT inconclusive.
`O=C(NCc1ccccc1)C(C1CC1)n1c(Cc2cc(F)cc(F)c2)nc2ccccc21` (stereo unspecified) gave TDP1 cell CPT inconclusive, IL1B secr inh -9 and DT40 TDP1 no CPT 18µM*.
